# From publication PMC7862700, “An all-to-all approach to the identification of sequence-specific readers for epigenetic DNA modifications on cytosine”
# What was measured:
# Assay in all cases: DAPPL (digital affinity profiling via proximity ligation, sequencing); 10 mM Tris-HCl pH 7.5, 50 mM NaCl, 1 mM DTT, 4% glycerol, room temperature, 30 min; GST-TFs on glutathione beads, 16-mer random dsDNA library, 0.1% formaldehyde crosslink after washing; high values mean tight binding
# FEV = molecular target: T1, FEV (Homo sapiens, UniProt Q99581 1-238); settings: protein: recombinant; tags: N-terminal GST; dsDNA, one strand shown
# T1 sequence: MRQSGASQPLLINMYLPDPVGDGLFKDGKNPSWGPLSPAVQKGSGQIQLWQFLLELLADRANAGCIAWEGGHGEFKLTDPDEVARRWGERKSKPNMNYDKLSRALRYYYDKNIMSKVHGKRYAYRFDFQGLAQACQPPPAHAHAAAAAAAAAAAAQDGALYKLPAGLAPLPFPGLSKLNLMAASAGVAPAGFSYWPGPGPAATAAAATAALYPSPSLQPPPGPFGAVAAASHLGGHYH
# How it was run: (§1)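 After expression in yeast as GST fusions, human transcription factors were bound to glutathione beads, DNA-barcoded and mixed with a tag-only sample. The pools were incubated with 200 nmole of a 16-mer random double-stranded DNA library in Tris/NaCl/DTT/glycerol buffer (30 min, room temperature), washed and crosslinked with 0.1% formaldehyde. Proximity ligation with BsaI/T4 ligase ran for 1 h at 37 °C, before PCR amplification and sequencing on an Illumina NextSeq500. Binding signal is a hexamer's read frequency for a factor divided by its frequency for the tag-only sample.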
# ETV5 = ETV5 (Homo sapiens, UniProt P41161 1-510); settings: protein: recombinant; tags: N-terminal GST; dsDNA, one strand shown
# Sequence of ETV5 (P41161 whole entry): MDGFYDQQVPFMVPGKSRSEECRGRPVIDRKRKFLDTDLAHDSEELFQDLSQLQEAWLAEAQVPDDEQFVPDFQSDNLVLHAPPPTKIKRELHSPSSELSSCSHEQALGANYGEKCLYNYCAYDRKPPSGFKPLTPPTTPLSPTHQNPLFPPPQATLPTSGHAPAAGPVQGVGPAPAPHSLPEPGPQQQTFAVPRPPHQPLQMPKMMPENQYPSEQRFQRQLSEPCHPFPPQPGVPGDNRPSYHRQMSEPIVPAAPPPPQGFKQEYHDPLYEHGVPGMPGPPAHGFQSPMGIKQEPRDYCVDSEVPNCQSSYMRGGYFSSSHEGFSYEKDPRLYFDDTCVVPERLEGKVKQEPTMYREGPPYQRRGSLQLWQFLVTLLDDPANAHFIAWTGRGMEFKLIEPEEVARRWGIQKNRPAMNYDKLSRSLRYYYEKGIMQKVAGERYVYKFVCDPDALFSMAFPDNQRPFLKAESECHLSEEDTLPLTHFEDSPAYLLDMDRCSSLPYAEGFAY
# How it was run: as §1
# HSF1 = HSF1 (Homo sapiens, UniProt Q00613 1-529); settings: protein: recombinant; tags: N-terminal GST; chain copies: 3; dsDNA, one strand shown
# Sequence of HSF1 (Q00613 whole entry): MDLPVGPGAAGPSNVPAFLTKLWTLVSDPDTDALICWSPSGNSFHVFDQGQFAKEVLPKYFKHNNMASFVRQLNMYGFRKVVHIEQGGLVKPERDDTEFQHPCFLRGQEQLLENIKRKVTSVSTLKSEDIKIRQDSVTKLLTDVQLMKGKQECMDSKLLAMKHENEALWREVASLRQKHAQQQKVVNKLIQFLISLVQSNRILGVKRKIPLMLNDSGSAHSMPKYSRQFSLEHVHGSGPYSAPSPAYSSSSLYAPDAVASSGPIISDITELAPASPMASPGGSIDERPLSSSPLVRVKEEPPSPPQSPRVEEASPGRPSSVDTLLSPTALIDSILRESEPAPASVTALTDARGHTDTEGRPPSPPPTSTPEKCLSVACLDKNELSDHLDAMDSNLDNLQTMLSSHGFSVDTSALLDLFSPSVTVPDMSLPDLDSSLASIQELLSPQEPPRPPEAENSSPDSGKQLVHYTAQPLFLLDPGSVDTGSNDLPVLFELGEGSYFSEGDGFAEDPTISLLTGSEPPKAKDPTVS
# How it was run: as §1
# SPIC = molecular target: T2, SPIC (Homo sapiens, UniProt Q8N5J4 1-248); settings: protein: recombinant; tags: N-terminal GST; dsDNA, one strand shown
# T2 sequence: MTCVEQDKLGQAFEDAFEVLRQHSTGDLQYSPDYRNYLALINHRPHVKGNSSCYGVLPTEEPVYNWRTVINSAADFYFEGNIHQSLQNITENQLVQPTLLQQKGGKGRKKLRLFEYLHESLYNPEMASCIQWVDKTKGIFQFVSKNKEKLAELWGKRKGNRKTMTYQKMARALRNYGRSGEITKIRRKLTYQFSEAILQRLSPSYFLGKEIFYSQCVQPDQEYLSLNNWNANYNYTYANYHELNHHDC
# How it was run: as §1
# ELF4 = ELF4 (Homo sapiens, UniProt Q99607 1-663); settings: protein: recombinant; tags: N-terminal GST; dsDNA, one strand shown
# Sequence of ELF4 (Q99607 whole entry): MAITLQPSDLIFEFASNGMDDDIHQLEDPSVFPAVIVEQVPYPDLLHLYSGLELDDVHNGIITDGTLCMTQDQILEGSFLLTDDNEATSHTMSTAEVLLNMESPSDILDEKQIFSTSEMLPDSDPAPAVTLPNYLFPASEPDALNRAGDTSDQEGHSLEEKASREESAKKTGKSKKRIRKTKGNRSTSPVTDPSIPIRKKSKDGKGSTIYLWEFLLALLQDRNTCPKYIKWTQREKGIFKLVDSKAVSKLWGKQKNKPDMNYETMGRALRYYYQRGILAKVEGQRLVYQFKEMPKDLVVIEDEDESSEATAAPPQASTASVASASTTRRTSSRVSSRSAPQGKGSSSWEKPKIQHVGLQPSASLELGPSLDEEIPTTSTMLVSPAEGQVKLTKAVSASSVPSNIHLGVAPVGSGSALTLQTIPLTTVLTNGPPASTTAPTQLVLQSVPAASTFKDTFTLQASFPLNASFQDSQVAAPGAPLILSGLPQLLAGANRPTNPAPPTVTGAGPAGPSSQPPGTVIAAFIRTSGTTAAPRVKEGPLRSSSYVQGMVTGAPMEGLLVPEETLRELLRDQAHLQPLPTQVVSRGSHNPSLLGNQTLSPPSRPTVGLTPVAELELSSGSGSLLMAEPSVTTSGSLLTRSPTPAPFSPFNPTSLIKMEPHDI
# How it was run: as §1
# ELK4 = molecular target: T3, ELK4 (Homo sapiens, UniProt P28324-2 1-405); settings: protein: recombinant; tags: N-terminal GST; dsDNA, one strand shown
# T3 sequence: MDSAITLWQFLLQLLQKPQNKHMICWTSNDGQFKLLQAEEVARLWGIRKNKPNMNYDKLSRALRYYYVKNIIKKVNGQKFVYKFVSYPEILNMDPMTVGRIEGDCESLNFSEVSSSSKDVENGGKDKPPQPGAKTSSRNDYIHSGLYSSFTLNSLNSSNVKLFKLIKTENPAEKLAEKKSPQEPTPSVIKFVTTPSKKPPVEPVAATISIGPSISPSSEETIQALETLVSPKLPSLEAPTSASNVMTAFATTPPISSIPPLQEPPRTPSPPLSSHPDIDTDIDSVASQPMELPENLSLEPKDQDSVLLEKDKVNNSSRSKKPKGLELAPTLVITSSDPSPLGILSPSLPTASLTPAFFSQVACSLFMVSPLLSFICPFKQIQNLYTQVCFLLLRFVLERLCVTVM
# How it was run: as §1
# ETV2 = molecular target: T4, ETV2 (Homo sapiens, UniProt O00321 1-342); settings: protein: recombinant; tags: N-terminal GST; dsDNA, one strand shown
# T4 sequence: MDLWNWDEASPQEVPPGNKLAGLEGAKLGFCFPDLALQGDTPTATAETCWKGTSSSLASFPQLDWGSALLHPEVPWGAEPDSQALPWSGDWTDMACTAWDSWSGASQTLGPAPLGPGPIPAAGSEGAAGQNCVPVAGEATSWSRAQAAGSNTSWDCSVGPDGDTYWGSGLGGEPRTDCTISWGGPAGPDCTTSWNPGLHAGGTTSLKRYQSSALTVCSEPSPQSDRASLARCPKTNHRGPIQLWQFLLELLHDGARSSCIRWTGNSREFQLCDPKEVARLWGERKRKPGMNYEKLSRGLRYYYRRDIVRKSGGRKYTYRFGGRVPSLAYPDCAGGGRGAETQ
# How it was run: as §1
# ELF3 = molecular target: T5, ELF3 (Homo sapiens, UniProt P78545 1-371); settings: protein: recombinant; tags: N-terminal GST; dsDNA, one strand shown
# T5 sequence: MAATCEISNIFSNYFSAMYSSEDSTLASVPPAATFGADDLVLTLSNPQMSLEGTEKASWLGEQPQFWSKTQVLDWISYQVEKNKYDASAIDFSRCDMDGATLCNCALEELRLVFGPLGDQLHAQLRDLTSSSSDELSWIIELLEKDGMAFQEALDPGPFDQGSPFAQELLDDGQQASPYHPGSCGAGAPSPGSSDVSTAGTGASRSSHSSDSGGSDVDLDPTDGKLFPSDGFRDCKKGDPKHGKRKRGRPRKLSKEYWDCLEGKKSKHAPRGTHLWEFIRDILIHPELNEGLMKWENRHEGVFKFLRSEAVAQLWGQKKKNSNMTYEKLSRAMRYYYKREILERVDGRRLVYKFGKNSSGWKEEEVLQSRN
# How it was run: as §1
# CRX = CRX (Homo sapiens, UniProt O43186 1-299); settings: protein: recombinant; tags: N-terminal GST; dsDNA, one strand shown
# Sequence of CRX (O43186 whole entry): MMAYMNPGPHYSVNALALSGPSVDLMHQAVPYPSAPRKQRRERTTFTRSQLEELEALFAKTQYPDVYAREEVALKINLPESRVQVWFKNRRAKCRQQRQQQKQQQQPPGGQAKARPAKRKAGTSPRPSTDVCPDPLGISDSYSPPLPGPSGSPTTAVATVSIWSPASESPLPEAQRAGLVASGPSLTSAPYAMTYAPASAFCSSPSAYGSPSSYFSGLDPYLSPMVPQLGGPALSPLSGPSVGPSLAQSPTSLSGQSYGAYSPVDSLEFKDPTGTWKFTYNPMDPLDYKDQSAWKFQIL
# How it was run: as §1
# ETV1 = ETV1 (Homo sapiens, UniProt P50549 1-477); settings: protein: recombinant; tags: N-terminal GST; dsDNA, one strand shown
# Sequence of ETV1 (P50549 whole entry): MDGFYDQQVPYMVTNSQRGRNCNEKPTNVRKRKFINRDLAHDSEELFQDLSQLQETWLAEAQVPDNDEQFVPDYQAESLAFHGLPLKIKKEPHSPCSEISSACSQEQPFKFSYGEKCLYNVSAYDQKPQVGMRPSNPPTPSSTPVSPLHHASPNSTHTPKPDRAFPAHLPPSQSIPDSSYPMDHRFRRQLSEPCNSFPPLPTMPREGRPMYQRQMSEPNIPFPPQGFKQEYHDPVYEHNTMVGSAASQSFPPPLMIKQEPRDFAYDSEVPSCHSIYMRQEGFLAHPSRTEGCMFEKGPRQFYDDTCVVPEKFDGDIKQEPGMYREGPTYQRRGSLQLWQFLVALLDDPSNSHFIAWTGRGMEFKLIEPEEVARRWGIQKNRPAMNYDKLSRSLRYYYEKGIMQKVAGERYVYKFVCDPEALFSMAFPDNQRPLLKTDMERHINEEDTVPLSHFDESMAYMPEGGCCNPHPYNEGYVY
# How it was run: as §1
# ERF = molecular target: T6, ERF (Homo sapiens, UniProt P50548 1-548); settings: protein: recombinant; tags: N-terminal GST; dsDNA, one strand shown
# T6 sequence: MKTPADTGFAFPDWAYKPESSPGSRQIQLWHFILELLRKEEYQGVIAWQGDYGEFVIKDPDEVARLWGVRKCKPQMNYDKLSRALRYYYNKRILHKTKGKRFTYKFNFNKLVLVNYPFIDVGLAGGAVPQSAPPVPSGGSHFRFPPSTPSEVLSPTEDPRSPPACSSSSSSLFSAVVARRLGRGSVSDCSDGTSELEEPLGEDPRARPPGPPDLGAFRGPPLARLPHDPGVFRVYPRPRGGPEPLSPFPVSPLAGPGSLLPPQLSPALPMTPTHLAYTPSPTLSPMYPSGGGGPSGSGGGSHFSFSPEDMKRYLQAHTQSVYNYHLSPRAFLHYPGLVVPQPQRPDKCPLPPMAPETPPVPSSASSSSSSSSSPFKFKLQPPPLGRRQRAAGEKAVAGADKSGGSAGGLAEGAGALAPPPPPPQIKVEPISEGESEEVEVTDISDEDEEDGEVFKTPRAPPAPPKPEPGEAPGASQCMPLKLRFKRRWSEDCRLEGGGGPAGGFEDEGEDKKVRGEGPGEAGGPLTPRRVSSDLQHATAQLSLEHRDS
# How it was run: as §1
# ETV3L = molecular target: T7, ETV3L (Homo sapiens, UniProt Q6ZN32 1-361); settings: protein: recombinant; tags: N-terminal GST; dsDNA, one strand shown
# T7 sequence: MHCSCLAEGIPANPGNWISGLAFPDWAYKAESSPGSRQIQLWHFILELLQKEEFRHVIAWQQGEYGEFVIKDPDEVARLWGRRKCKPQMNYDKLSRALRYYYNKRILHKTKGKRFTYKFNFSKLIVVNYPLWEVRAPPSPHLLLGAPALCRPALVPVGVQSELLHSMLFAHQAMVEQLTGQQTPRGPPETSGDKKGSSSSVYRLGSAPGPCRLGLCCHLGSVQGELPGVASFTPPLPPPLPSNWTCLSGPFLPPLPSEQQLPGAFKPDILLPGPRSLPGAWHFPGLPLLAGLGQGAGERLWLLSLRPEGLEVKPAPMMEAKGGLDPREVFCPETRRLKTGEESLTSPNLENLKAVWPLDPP
# How it was run: as §1
# ETS2 = molecular target: T8, ETS2 (Homo sapiens, UniProt P15036 1-469); settings: protein: recombinant; tags: N-terminal GST; dsDNA, one strand shown
# T8 sequence: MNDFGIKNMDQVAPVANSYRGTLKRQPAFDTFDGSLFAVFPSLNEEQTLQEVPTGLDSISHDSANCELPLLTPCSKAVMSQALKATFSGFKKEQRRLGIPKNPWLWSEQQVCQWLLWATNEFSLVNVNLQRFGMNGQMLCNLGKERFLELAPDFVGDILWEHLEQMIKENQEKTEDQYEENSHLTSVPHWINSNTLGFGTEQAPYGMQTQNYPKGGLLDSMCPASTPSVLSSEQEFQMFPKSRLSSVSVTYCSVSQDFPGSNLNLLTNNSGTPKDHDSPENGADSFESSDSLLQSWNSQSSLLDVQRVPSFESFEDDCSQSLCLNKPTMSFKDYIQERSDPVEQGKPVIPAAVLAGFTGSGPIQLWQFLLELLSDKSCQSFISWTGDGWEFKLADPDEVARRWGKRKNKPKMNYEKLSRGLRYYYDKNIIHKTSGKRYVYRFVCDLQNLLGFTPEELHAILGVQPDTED
# How it was run: as §1
# SPDEF = molecular target: T9, SPDEF (Homo sapiens, UniProt O95238 1-335); settings: protein: recombinant; tags: N-terminal GST; dsDNA, one strand shown
# T9 sequence: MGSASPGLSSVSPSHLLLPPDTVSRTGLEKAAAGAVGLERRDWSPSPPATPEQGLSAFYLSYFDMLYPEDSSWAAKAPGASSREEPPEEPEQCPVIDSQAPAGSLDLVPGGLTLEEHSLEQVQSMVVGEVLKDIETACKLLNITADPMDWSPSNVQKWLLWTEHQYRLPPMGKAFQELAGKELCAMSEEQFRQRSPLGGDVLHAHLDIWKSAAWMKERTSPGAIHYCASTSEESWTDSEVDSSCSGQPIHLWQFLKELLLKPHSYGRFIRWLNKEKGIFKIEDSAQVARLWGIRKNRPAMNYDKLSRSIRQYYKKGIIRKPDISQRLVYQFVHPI
# How it was run: as §1
# ETV7 = molecular target: T10, ETV7 (Homo sapiens, UniProt Q9Y603 1-341); settings: protein: recombinant; tags: N-terminal GST; dsDNA, one strand shown
# T10 sequence: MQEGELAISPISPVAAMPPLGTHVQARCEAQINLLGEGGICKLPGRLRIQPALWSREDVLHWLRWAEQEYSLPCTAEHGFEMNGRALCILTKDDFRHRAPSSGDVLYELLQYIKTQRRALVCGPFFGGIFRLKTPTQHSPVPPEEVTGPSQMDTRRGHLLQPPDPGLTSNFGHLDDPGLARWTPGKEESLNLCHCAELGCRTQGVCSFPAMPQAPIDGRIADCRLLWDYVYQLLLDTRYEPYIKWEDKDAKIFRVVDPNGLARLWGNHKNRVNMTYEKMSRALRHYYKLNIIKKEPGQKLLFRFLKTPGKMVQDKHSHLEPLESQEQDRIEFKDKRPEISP
# How it was run: as §1
# ELF5 = molecular target: T11, ELF5 (Homo sapiens, UniProt Q9UKW6-2 1-255); settings: protein: recombinant; tags: N-terminal GST; dsDNA, one strand shown
# T11 sequence: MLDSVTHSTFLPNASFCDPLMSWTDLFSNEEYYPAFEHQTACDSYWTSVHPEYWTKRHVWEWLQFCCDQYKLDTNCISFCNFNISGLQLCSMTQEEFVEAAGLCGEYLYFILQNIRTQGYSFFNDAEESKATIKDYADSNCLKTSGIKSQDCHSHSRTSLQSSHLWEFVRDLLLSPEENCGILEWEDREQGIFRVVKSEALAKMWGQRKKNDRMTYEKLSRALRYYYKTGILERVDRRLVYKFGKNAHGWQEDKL
# How it was run: as §1
# ETV3 = molecular target: T12, ETV3 (Homo sapiens, UniProt P41162-2 1-143); settings: protein: recombinant; tags: N-terminal GST; dsDNA, one strand shown
# T12 sequence: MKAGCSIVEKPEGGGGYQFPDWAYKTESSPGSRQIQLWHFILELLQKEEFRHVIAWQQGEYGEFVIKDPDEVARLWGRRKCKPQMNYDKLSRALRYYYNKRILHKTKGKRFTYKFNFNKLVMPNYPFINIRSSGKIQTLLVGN
# How it was run: as §1
# ETV6 = ETV6 (Homo sapiens, UniProt P41212 1-452); settings: protein: recombinant; tags: N-terminal GST; dsDNA, one strand shown
# Sequence of ETV6 (P41212 whole entry): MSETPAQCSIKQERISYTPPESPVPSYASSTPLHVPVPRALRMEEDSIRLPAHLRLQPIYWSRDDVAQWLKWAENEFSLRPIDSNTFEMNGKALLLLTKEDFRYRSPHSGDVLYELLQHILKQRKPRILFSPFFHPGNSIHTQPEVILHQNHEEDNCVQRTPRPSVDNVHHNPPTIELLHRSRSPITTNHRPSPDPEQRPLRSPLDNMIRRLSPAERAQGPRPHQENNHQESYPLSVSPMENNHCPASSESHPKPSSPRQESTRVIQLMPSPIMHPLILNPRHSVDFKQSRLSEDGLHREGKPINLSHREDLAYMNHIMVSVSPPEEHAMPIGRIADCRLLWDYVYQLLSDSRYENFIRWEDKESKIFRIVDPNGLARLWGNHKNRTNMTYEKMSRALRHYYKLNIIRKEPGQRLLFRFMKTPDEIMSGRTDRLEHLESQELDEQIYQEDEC
# How it was run: as §1
sequence,measurement,setting,value
GAATGT,binding signal,FEV,"1.07 fold enrichment (6-mer frequency, TF over GST control)"
same,binding signal,ETV5,"1.07 fold enrichment (6-mer frequency, TF over GST control)"
same,binding signal,HSF1,"1.88 fold enrichment (6-mer frequency, TF over GST control)"
same,binding signal,SPIC,"1.11 fold enrichment (6-mer frequency, TF over GST control)"
same,binding signal,ELF4,"1.07 fold enrichment (6-mer frequency, TF over GST control)"
same,binding signal,ELK4,"1.07 fold enrichment (6-mer frequency, TF over GST control)"
same,binding signal,ETV2,"1.03 fold enrichment (6-mer frequency, TF over GST control)"
same,binding signal,ELF3,"1.2 fold enrichment (6-mer frequency, TF over GST control)"
same,binding signal,CRX,"1.02 fold enrichment (6-mer frequency, TF over GST control)"
same,binding signal,ETV1,"1.03 fold enrichment (6-mer frequency, TF over GST control)"
same,binding signal,ERF,"1.04 fold enrichment (6-mer frequency, TF over GST control)"
same,binding signal,ETV3L,"1.1 fold enrichment (6-mer frequency, TF over GST control)"
same,binding signal,ETS2,"1.06 fold enrichment (6-mer frequency, TF over GST control)"
same,binding signal,SPDEF,"1.16 fold enrichment (6-mer frequency, TF over GST control)"
same,binding signal,ETV7,"1.13 fold enrichment (6-mer frequency, TF over GST control)"
same,binding signal,ELF5,"1.08 fold enrichment (6-mer frequency, TF over GST control)"
same,binding signal,ETV3,"1.12 fold enrichment (6-mer frequency, TF over GST control)"
same,binding signal,ETV6,"1.03 fold enrichment (6-mer frequency, TF over GST control)"
